Screens: PubChem BioAssay, National Center for Advancing Translational Sciences (NCATS)
Most compounds without a hit are left out; they make up all but 5.7% or so of the library.
PI5P4K alpha inh: qHTS for Inhibitors of phosphatidylinositol 5-phosphate 4-kinase (PI5P4K); PI5P4Kalpha enzyme, ADP-Glo luminescence, 60 min; hits give low values; max response, %; 330,000 tested, 1.2% active; AID 652105, 2013; active = max response of -50% or lower; inconclusive = between -30% and -50%; inactive = -30% or higher; also: value at the top dose of about 77 µM; % is scaled to controls: 0 for no effect and ±100 for the full control effect
Target sequence (P48426 whole entry, looked up): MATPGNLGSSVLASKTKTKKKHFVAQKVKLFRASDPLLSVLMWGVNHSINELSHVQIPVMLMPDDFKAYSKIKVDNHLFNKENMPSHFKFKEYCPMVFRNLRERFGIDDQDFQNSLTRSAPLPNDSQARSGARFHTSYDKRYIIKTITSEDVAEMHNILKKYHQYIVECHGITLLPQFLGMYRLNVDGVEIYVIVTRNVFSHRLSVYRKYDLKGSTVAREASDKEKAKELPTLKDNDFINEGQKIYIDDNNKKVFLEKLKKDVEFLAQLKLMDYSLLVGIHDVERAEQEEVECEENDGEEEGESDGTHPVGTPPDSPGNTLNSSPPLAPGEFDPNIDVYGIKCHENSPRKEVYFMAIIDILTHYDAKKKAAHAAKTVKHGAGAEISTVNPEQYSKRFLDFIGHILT
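Human PI5P4Kalpha with substrate in 0.038 M HEPES pH 7.4, 0.28 mM EGTA, 0.1% CHAPS, 5% DMSO; reaction started with 5 microM ATP (final), 60 min at room temperature. ADP formed read by ADP-Glo luminescence.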
JMJD2E inh: qHTS Assay for Inhibitors of Human Jumonji Domain Containing 2E (JMJD2E); Lysine-specific demethylase 4E (Homo sapiens), B2RXH2; JMJD2E catalytic domain, FDH-coupled NADH fluorescence (FDH is formaldehyde dehydrogenase); Potency, µM (titrated, usually from 57.1 µM), for the others: top-dose activity change, negative = inhibition, usual class: inhibitors; 230,000 tested, 1.6% active; active = well fitted inhibition curve with a large enough effect, not every such curve was filed as active; inconclusive = small, poorly fitted or top-dose-only effect, or another doubt; inactive = no such curve, though single readings can be large or run the other way;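 also: potency is read from the fitted curve at half-maximal effect; 0% = wells with enzyme and -100% = buffer wells without enzyme; nearly all actives have a fitted effect of over 50% in size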
Target sequence (B2RXH2 1-337 limits assumed): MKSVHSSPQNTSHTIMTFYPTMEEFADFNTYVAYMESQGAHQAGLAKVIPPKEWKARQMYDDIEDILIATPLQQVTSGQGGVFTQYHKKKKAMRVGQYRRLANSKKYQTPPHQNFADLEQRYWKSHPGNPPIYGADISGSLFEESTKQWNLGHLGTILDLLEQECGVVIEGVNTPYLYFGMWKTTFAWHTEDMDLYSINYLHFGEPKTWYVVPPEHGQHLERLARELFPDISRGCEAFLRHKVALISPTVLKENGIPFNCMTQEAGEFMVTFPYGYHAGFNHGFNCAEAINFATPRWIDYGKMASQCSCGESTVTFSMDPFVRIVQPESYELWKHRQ
HP1b chromo inh: HTS for Inhibitors of HP1-beta Chromodomain Interactions with Methylated Histone Tails; Chromobox protein homolog 1 (Homo sapiens), P83916; AlphaScreen HP1-beta / biotin-H3K9me3 peptide binding; Potency, µM (series often up to 114 µM), for inactives: at the highest dose activity change, negative = inhibition, hits mostly inhibitors; 390,000 tested, 0.56% active; AID 540317, 2011; also: potency is read from the fitted curve at half-maximal effect; nearly all actives have a fitted effect of over 70% in size
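HP1-beta protein (50 nM final) preincubated 30 min at room temperature with biotinylated H3(1-18)K9me3 peptide (50 nM) in PBS pH 7.4, 0.01% Tween-20, then compound added for 30 min. AlphaScreen streptavidin donor/nickel chelate acceptor beads (10 ug/mL final), 30 min dark, luminescence read.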
JMJD2A Tudor: qHTS Assay for Inhibitors of JMJD2A-Tudor Domain | Lysine-specific demethylase 4A (Homo sapiens), O75164 | AlphaScreen JMJD2A-Tudor / H3K4me3 peptide binding | Potency, µM (top dose mostly 114 µM), without a hit: at the top dose activity change, negative = inhibition, actives largely listed as inhibitors | 390,000 tested, 4.4% active; also: potency is read from the fitted curve at half-maximal effect; % is scaled to controls: 0 for no effect and ±100 for the full control effect; nearly all actives have a fitted effect of over 50% in size
BAZ2B block: qHTS Assay for Inhibitors of BAZ2B; Bromodomain adjacent to zinc finger domain protein 2B (Homo sapiens), Q9UIF8; AlphaScreen BAZ2B-H3K14Ac peptide displacement; Potency, µM (highest dose often 114 µM), for the others: at the top dose activity change, negative = inhibition, usual class: inhibitors; 360,000 tested, 4.4% active; AID 504333, 2011; also: potency is read from the fitted curve at half-maximal effect; % is scaled to controls: 0 for no effect and ±100 for the full control effect; nearly all actives have a fitted effect of over 60% in size
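BAZ2B (50 nM) with biotin-H3(5-23)K14Ac peptide (50 nM) in PBS pH 7.4, 0.01% Tween-20, preformed 30 min, then compound 30 min at room temperature; top concentration 110uM. AlphaScreen streptavidin donor/nickel chelate acceptor beads (10 ug/mL final), 20 min dark, signal read.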
L3MBTL1 inh: qHTS Assay for the Inhibitors of L3MBTL1. Lethal(3)malignant brain tumor-like protein 1 (Homo sapiens), Q9Y468. AlphaScreen L3MBTL1–H3K9me1 peptide binding. Potency, µM (top dose mostly 57.1 µM), for inactives: at the top dose activity, negative = inhibition, hits mostly inhibitors. 230,000 tested, 0.66% active. AID 485360, 2010; also: potency is read from the fitted curve at half-maximal effect; % is scaled to controls: 0 for no effect and ±100 for the full control effect; nearly all actives have a fitted effect of over 60% in size
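Displacement of a biotinylated histone H3(1-15) peptide monomethylated at Lys9 (75 nM) from L3MBTL1 (50 nM) was measured by AlphaScreen after a 30 min room-temperature compound incubation; cefsulodin titration served as intraplate control.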
* marks the source's active call; other numbers are inactive results; ? = inconclusive; . = no result given; [ ] = another dose, or the depositor's remark. Unless noted, calls follow the shape of the dose curve; as a rule, active = well fitted inhibition curve with a large enough effect; inconclusive = small, poorly fitted or top-dose-only effect; inactive = no such curve, though single readings can be large or run the other way.

SMILES | PI5P4K alpha inh | JMJD2E inh | HP1b chromo inh | JMJD2A Tudor | BAZ2B block | L3MBTL1 inh
N#C/C(=C\c1cccs1)C(=O)Nc1nccs1 | -29 | -10% | -18% | 20µM* | 50µM* | -19%
CCOc1ccc(NC(=O)Cn2cc(C(=O)c3ccc(OC)cc3)c(=O)c3cc4c(cc32)OCO4)cc1 | . | . | 36% | -13% | -12% | .
O=C(Cc1ccccc1)NCC(=O)N1CCc2ccccc2C1 | -12 | . | 21% | -10% | 8% | .
c1ccc(N2CCN(Cc3ccnc4ccccc34)CC2)cc1 | . | ? | 25% | 56µM* | ? | -13%
COc1ccc2c(c1)C1C=CCC1C(c1cc3c(cc1Br)OCO3)N2 (stereo unspecified) | . | -4% | -44% | 22µM* | 35µM* | ?
N/C(=N\OC(=O)c1ccc2ccccc2c1)c1ccccn1 | -18 | -14% | 20% | -2% | -10% | -5%
Cc1cccc(CSc2nc3c(sc4ccccc43)c(=O)n2CCC(=O)NC(C)C)c1 | . | . | 65% | -7% | 18% | .
COc1cc(OC)c(NC(=O)c2sc3nc4n(c(=O)c3c2C)CCCC4)cc1Cl | . | . | 45% | -12% | -27% | .
O=C1CCC=C1C(O)CCc1ccccc1 (stereo unspecified) | . | 9% | . | . | . | .
C#CCOCCOCCOCCNc1nc(N2CCN(C(=O)CCCCCCCCCCNC(=O)[C@H](CO)n3cc(CCCSC)nn3)CC2)nc(N2CCN(C(=O)CCCCCCCCCCNC(=O)[C@H](CCCCN)n3cc(CCO)nn3)CC2)n1 | -51* | . | ? | 56µM* | . | 1%
S=C(c1cn(Cc2ccc(Br)cc2)c2ccccc12)N1CCOCC1 | 2 | -5% | ? | 25µM* | ? | -9%
CCCCN1C(C(=O)c2ccccc2)=C(OC(C)=O)c2ccccc2S1(=O)=O | . | . | 25% | ? | -23% | .
COCC1CCCCN1C(=O)c1ccc(OC2CCN(Cc3ccccn3)CC2)cc1 (stereo unspecified) | -9 | . | 18% | 25µM* | -38% | .
CCC1(c2ccccc2)NC(=O)N(CC(=O)NCc2ccc(OC)cc2)C1=O (stereo unspecified) | 4 | . | 14% | -7% | 3% | .
CCCCCCCCCC(=O)O | -2 | . | 19% | -8% | . | -5%
CCCCCC(=O)N(O)C1CC(=O)N(c2ccccc2)C1=O (stereo unspecified) | 3 | -6% | -78% | 22µM* | -29% | 3%
COc1ccc(CN(Cc2ccccc2)S(=O)(=O)c2ccccc2)cc1COc1ccc(NC(C)=O)cc1 | . | . | . | -31% | . | .
C/[N+]([O-])=C\C1C(=O)CC(C)(C)CC1=O | 3 | 7% | 47% | -3% | -16% | 16%
CCOC(=O)C1C(=O)NC(SCC(=O)OC)=C(C#N)C1c1ccccc1OCC (stereo unspecified) | . | 6% | 46% | -9% | 0% | .
O=C(CSc1ncnc2nc[nH]c12)c1ccc(Cl)cc1 | -55* | . | -36% | 18µM* | ? | 0%
O=C(c1cc2ccc3cccnc3c2[nH]1)N1CCCCC1 | . | . | -13% | -27% | 0%[57.1 µM] | .
Cc1ccc(C)c(NC(=O)CSc2nccn2-c2cccc(C)c2C)c1 | . | . | ? | ? | 10µM* | .
Cc1cc(C)c2cc3c(N)c(C(=O)Nc4c(C)[nH]c(=O)[nH]c4=O)sc3nc2c1 | -23 | -5% | 89% | ? | 50µM* | 11%
CC(=O)Nc1ccc(S(=O)(=O)NCCC(=O)OCC(=O)N2CCN(C(=O)c3ccco3)CC2)cc1 | -16 | . | 7% | -29% | 50µM* | .
Cc1cc(C)c2nc(N3C(=O)C(O)=C(C(=O)c4ccco4)C3c3ccco3)sc2c1 (stereo unspecified) | -53* | . | -21% | 50µM* | 45µM* | .
SMILES | PI5P4K alpha inh | JMJD2E inh | HP1b chromo inh | JMJD2A Tudor | BAZ2B block | L3MBTL1 inh
CCCCn1c(-c2ccccc2)cnc1SCC(=O)NCCc1ccc(OC)c(OC)c1 | . | 0% | ? | 56µM* | 45µM* | -18%
COc1c(F)c(F)c(C(=O)Nc2ccccc2N2CCN(C(=O)C(C)C)CC2)c(F)c1F | 20 | -3% | 8% | -19% | -28% | -4%
CCS(=O)(=O)C1=NN2C(=N)/C(=C\c3ccc(OS(=O)(=O)c4ccccc4)c(OC)c3)C(=O)N=C2S1 | . | . | . | . | 56µM* | .
Cn1c(=O)c2c(ncn2CC(=O)Nc2cccc(Cl)c2Cl)n(C)c1=O | . | . | 10% | -16% | 2% | .
CCc1ccc(CN2CCN(c3ncccn3)CC2)cc1 | -2 | . | -21% | 20µM* | 50µM* | 5%[2.29 µM]
Cc1ccc(N/N=C2\CC(=O)c3ccccc32)cc1Cl | . | 22µM* | . | . | 11µM* | ?
O=C(CSc1nc2c(c(=O)[nH]1)CCC2)Nc1cc(C(F)(F)F)ccc1Cl | . | . | 28% | -24% | -15% | .
Cc1ccc2c(c1)[nH]c1c(=O)n(Cc3ccco3)cnc12 | -21 | -4% | 3% | -9%[11.4 µM] | -16% | .
O=C(COc1ccc(Cl)cc1)N/N=C/c1cccc2cccnc12 | 9 | . | 26% | -9% | -5% | .
O=C(CC1SC(N2CCOCC2)=NC1=O)Nc1cc([N+](=O)[O-])ccc1Cl (stereo unspecified) | 1 | -3% | 22% | -18% | -14% | 12%
O=C(CSc1nc2[nH]ncc2c(=O)[nH]1)NCc1ccccc1 | -1 | 8% | 25% | -16% | 3% | 2%
O=C(CCN1CCCC1Cc1ccccc1)c1ccc2c(c1)OCCO2 (stereo unspecified) | 0 | -10% | ? | 89µM* | ? | .
COC(=O)c1cc(OC)c(OC)cc1NC(=S)Nc1cccc(C(C)=O)c1 | 7 | ? | 5% | 22µM* | 5% | 10%
CCC(C)n1c(=N)c(C(=O)NCc2ccccc2)cc2c(=O)n3cc(C)ccc3nc21 (stereo unspecified) | . | . | 45% | -2% | 0% | .
CN=C1S/C(=C\c2ccc(N3CCOCC3)cc2C)C(=O)N1C | 5 | -2% | 13% | -12% | -4% | 1%
